Assays:
Experiment in all cases: PBM binding z-score (relative to random genomic background probes); higher = stronger binding; sequences stand for … in GC…GCGATTGACAGCGTAGAATGAAGG
[1] = tested on: RARb homodimer (NR concentration 270 nM)
Procedure, shortened: (§1)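 Ligand-free nuclear receptor dimers were bound for 1 h to custom Agilent 4×180K protein-binding microarrays. Detection used antibodies against each partner (one per run). Binding z-scores rest on regression-normalized fluorescence, with random background probes as the reference.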

[2] = tested on: RARg:RXRa (NR concentration 270 nM, RXRa partner concentration 90 nM)
Procedure, shortened: as §1

[3] = tested on: RARg homodimer (NR concentration 270 nM)
Procedure, shortened: as §1

[4] = tested on: RXRa DBDmut IVT, anti-RXR (DBD mutation: RXRa K156A/R161A, NR concentration 90 nM)
Procedure, shortened: as §1

[5] = tested on: RXRa homodimer (NR concentration 180 nM)
Procedure, shortened: as §1

[6] = tested on: THRa:RXRa (NR concentration 90 nM, RXRa partner concentration 90 nM)
Procedure, shortened: as §1

[7] = tested on: THRa homodimer (NR concentration 90 nM)
Procedure, shortened: as §1

[8] = tested on: VDR homodimer (NR concentration 270 nM)
Procedure, shortened: as §1

Sequence | PBM binding z-score [1] | PBM binding z-score [2] | PBM binding z-score [3] | PBM binding z-score [4] | PBM binding z-score [5] | PBM binding z-score [6] | PBM binding z-score [7] | PBM binding z-score [8]
TCCAGTAGGTTAGGGGCATTCAGAATGGCGTCGA | 0.983 | 0.561 | 0.313 | 1.16 | 1.06 | 0.915 | 0.179 | 0.877
CCTACTGGGCCAAAAAGGTCATTGTTGCCGATAA | 4.29 | 4.28 | 3.91 | 0.617 | 4.21 | 2.92 | 0.342 | 2.3
TCTCGGAGGACAGGAAAGGTCAGAGCTCGACATC | 4.65 | 4.1 | 4.39 | 0.817 | 3.83 | 3.25 | 0.943 | 0.606
TCATATAGGGAATACAGGTGAAAGTCGGCATCTA | 0.795 | 0.472 | 0.506 | 1.68 | 1.24 | 0.864 | 0.624 | 0.435
GCATATAGGTAATACAAGGTGAGAGTCCGATTGT | 0.849 | 0.265 | 0.368 | 0.552 | 0.4 | 3.98 | 0.807 | 0.0557
CCTAGTGGGCCATCAGGTCATTGATATCAACGTT | 2.68 | 2.11 | 1.92 | 0.53 | 1.45 | 3.13 | 2.59 | 1.43
TAGCCTGGGTCATGGGCCAGTATACCACGCGAAC | 2.24 | 3.99 | 3.38 | -1.06 | 3.73 | 2.39 | -0.0617 | -0.187
TCATATGGGTAATACAGGTGAAAGTCGGCATCTA | 0.197 | 0.414 | 0.489 | 0.75 | 0.794 | 0.846 | -0.109 | -0.42
GATACAGGGTCAGCCAGAGGCCAGAGTATGGAAA | 3.47 | 6.84 | 4.98 | 1.17 | 4.6 | 3.13 | 0.534 | 0.682
TCTTGTAGACCAATAGAGGTTAAGAAAGTGCGCT | 1.42 | 0.922 | 0.638 | 0.754 | 1.37 | 1.66 | -0.31 | 0.345
TTACCAAGGTGTAGGTCGTTGATCCCTCTGTAGA | 0.426 | 0.051 | -0.436 | -0.0196 | 0.497 | 0.442 | 0.121 | 0.0922
CAAACTAGGTCAGAACAGGACAGTGAAGGATGAT | 2.11 | 2.51 | 3.33 | 0.474 | 1.28 | 3.7 | 0.447 | 0.417
CCTGCTAGGTCATGGTCAGTTAATCTACAGTATG | 3.11 | 4.04 | 5.07 | 2.12 | 3.12 | 3.23 | 1.57 | 0.435
GCGACTGGGGCATCAGTAGGTTACCATAACTTAA | 0.91 | 0.793 | 0.519 | 0.0645 | 0.498 | 0.632 | -0.249 | -0.583
ACTATTAGTTGACTTAGGCCAACCGATACGACGC | 0.826 | 0.899 | 0.91 | 0.805 | 0.539 | 0.898 | 0.912 | 0.435
ACTAGGAGGCCAAGGGTCACTCAAGATTAGTCCG | 3.93 | 4.72 | 4.05 | 0.5 | 4.48 | 2.63 | 0.41 | 1.51
CAAACTAGGTCACGAAAGTTCAAAGTCGAATGAC | 5 | 6.73 | 7.67 | 2.96 | 5.99 | 4.31 | 1.46 | 4.82
TAGCCTCGGTCAGATCGGGCCAGTATACGCTATA | 0.82 | 0.738 | 1.98 | -1.02 | -0.0826 | 2.41 | -1.11 | -1.63
CCTTACGGGGCAAGGTTATAGCACGGGTGGTACG | 0.994 | 1.01 | 1.11 | -1.2 | 1.08 | 0.828 | -0.345 | 0.2
TCGAGAAGGTTAGGGGCATTCAGAATGGCGTCGA | 1.46 | 1.08 | 0.841 | 0.703 | 1.45 | 1.12 | 0.127 | 0.971
TCATATCGGTAAAAGGTGAAAGTCGGTGTGGTAA | 2.12 | 1.68 | 0.807 | 1.6 | 2.29 | 1.4 | 0.504 | 0.635
ATCTCTAGGTATCAAGTTCAGTGAAAGAGAGGAC | 1.89 | 1.07 | 1.17 | 1.34 | 0.64 | 1.03 | 0.846 | 2.79
CGTCCAAGGTCAATGCTAGGACAGTGAAAGCATT | 4.05 | 5.76 | 5.95 | 3.01 | 4.3 | 4.3 | 2.32 | 2.24
CCTCCTGGGCCAAAAAGGTCATTGATGCCGATAA | 4.4 | 4.5 | 3.91 | 0.197 | 4.5 | 3.12 | 0.604 | 2.38
TCATATAGGTAAATGCTAGTTGAAAGTCCGATCT | -0.114 | 0.306 | 0.163 | 1.59 | 0.682 | 0.27 | -0.299 | 0.45
TCATATAGGTAGACAGGTGAAAGTCCGTAAGTTA | 0.985 | 0.378 | 0.361 | 1.68 | 0.907 | 0.763 | 0.486 | 0.286
ATACCAAGGTGATCGTGAGGTCGGTGATACTAAC | 1.4 | 1.58 | 0.586 | -0.0984 | 0.701 | 2.63 | 1.81 | 0.911
ACTAGCAGGCCAAGGGTTACTCAAGATTAGTCCG | 0.787 | 0.885 | 0.852 | -0.129 | 1.08 | 0.78 | -0.538 | -0.236
